In PubChem BioAssay (NCATS):
Several values for one entry are separate records, joined by “and”; a condition that tells them apart may be missing. Equal values may be shown once. Inconclusive results are not listed. Activity calls are given as the source filed them. Unless noted, calls come from the whole dose curve; as a rule, active = well fitted inhibition curve with a large enough effect; inconclusive = small, poorly fitted or top-dose-only effect; inactive = flat fitted curve, though single readings scatter.

Experiments:
[1] = AP1 Signaling Pathway (AID 357; active = well fitted curve in either direction with a large enough effect, not every such curve was filed as active;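 note: ME-180 reporter cells stimulated with EGF at its EC50 level; % is set by controls: 0 for no effect and ±100 for the full control effect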)
In short: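 Titration-series screen for positive or negative modulators of EC50 EGF-induced signaling in ME-180 cells carrying an AP-1-driven beta-lactamase reporter. After 5 hours at 37 degrees Celsius, CCF4 460nm/530nm emission ratio gave %Activity; AC50 values derived.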

[2] = target: Cytochrome P450 1A2 (Homo sapiens) (UniProt P05177); assay: p450-cyp1a2 (AID 410; calls by dose curve; note: potency is the fitted concentration of half-maximal effect;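 for activity change, negative = inhibition: -100% = full effect of reference inhibitor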)
In short: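 Luminescent readout of luciferin formed from Luciferin-ME by human CYP1A2; data normalized against complete inhibition by 57 uM furafylline. Enzyme 20nM, substrate 100uM at Km, 100mM KPO4 buffer, 60 min reaction at room temperature.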

[3] = Stat Signaling Pathway (AID 446; active = well fitted curve in either direction with a large enough effect, not every such curve was filed as active;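 note: ME-180 cervical cancer cells given 40 pM IL-6 alongside compound; SIE-controlled beta-lactamase reporter measured as 460/530 nm FRET emission ratio; % is set by controls: 0 for no effect and ±100 for the full control effect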)
In short: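 Screening format detects activators and inhibitors alike: ME-180 SIE-bla cells stimulated at 40 pM IL-6 for 5 hrs with compound, then dual-emission beta-lactamase read at 405 nm excitation.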

[4] = target: Mitogen-activated protein kinase 10 (Mus musculus) (UniProt Q61831); assay: JNK3 AlphaScreen Assay (AID 530; active = well fitted curve in either direction with a large enough effect, not every such curve was filed as active;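 note: kinase came from lysate of stimulated human HepG2 cells; signal reports phosphorylation of biotinylated GST-cJun 1-79 at Ser73 with 10 µM ATP; % is set by controls: 0 for no effect and ±100 for the full control effect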)
In short: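 Compound titrations were preincubated 15 minutes at room temperature with substrate, antibody and pre-activated JNK3-containing HepG2 lysate. Reactions were started with 10 uM ATP and stopped with EDTA-containing bead buffer for AlphaScreen detection.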

[5] = qHTS Assay for Lipid Storage Modulators (AID 1519; calls by dose curve); conditions: Drosophila S3 cells, BODIPY lipid droplet/cell ratio, laser cytometry, cells loaded with oleic acid
In short: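 Cells seeded at 5,000 per well were treated with compounds over a concentration series and loaded with oleic acid (400 uM, as added). Lipid droplet fluorescence (488 nm excitation, 500-530 nm channel) was read by laser-scanning cytometry and normalized to 20 uM Triacsin C.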

[6] = NFAT Signaling Pathway (AID 444; active = well fitted curve in either direction with a large enough effect, not every such curve was filed as active;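 note: carbachol stimulus at about its EC50 of 1 µM final; % is set by controls: 0 for no effect and ±100 for the full control effect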); conditions: Jurkat NFAT-bla M1, carbachol, beta-lactamase ratio, 5 h
In short: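 Read-out: CCF4 FRET ratio (460 nm/530 nm) after 1 h RT dye loading, used for %activity and AC50 from titration series. Cells: Jurkat NFAT-β-lactamase/M1 line, treated with compound plus 1 uM carbachol for 5 h, 37 °C.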

[7] = target: 3',5'-cyclic-AMP phosphodiesterase 4B (Homo sapiens) (UniProt Q07343); assay: qHTS Assay for Inhibitors of PDE-IV (AID 607; active = well fitted activation curve with a large enough effect in the main read-out, with a control signal flat, not every such curve was filed as active; note: % of control where 0% means no effect)
In short: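 The readout is membrane depolarisation from a cAMP-sensing CNG channel, detected with a potential dye at ex 535/em 590. Cells were HEK293-derived (endogenous PDE-IV) at 1000 cells/well, titrated up to 22.9 uM final.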

[8] = target: Ubiquitin carboxyl-terminal hydrolase 1 (Homo sapiens) (UniProt O94782); assay: Inhibitors of USP1/UAF1: Pilot qHTS (AID 504865);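 note: rhodamine fluorescence freed from ubiquitin-rhodamine substrate followed over time; top concentration of the series differs between compounds; % is set by controls: 0 for no effect and ±100 for the full control effect; nearly all actives have a fitted effect of over 35% in size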
In short: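 In 50mM HEPES pH 7.8 containing 0.5mM EDTA, 1mM TCEP, 0.1 mg/ml BSA and 0.01% Tween-20, 1nM USP1/UAF1 is exposed to compound for 15 min, then Ub-Rho (150nM final) is added and fluorescence is read over time.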

[9] = target: Glucocorticoid receptor (Homo sapiens) (UniProt P04150); assay: GR-GFP Redistribution (AID 450;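 active = compounds whose dose series gives a full or clear partial fitted curve of increased nuclear translocation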; note: potency is the fitted concentration of half-maximal effect); conditions: U2OS GR-GFP nuclear translocation, laser cytometry, 2 h
[10] = target: Glucocorticoid receptor (Homo sapiens) (UniProt P04150); assay: GR-EFC Redistribution (AID 451; calls by dose curve; note: potency is the fitted concentration of half-maximal effect); conditions: CHO-K1 GR-EFC translocation, beta-gal luminescence, 2 h
In short: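 Translocation of GR-ED fusion to nuclear EA restores b-gal, read by luminescence after 1 h room-temperature detection. Engineered CHO-K1 biosensor cells, 1,000/well, exposed 2 h at 37 C to titrations up to 46 uM final.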

[11] = target: Luciferin 4-monooxygenase (Photinus pyralis) (UniProt P08659); assay: Biochemical firefly luciferase enzyme assay for NPC (AID 624030);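 note: purified P. pyralis luciferase at 10 nM with luciferin and ATP substrate; 0% = DMSO and -100% = full luciferase inhibition by PTC124 control; nearly all actives have a fitted effect of over 70% in size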
In short: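 Direct inhibition of firefly luciferase enzyme (10 nM final, 50 mM Tris Acetate) assessed by luminescence within 5 minutes. Percent activity scaled between DMSO and PTC124 positive control, with concentration-effect curves classified by fit quality and response.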

[12] = qHTS profiling for inhibitors of Plasmodium falciparum proliferation (AID 504749); note: potency is the fitted concentration of half-maximal effect;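 for activity, negative = inhibition: 0% = DMSO vehicle and full inhibition = artemisinin control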; for all read-outs here: nearly all actives have a fitted effect of over 60% in size; conditions: P. falciparum in erythrocytes, SYBR Green DNA, 72 h; for activity, negative = inhibition: at 12.8 µM (top of the series)
In short: (§1)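 Infected RBCs, 0.3% parasitemia/2.5% Hct final; cpd 72 h, 37 C, 5% CO2; lysis buffer with saponin/triton/SYBR Green I, o/n RT dark; FI 485/535; norm. to artemisinin (0.29 uM) and DMSO.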

C2A = assay: as above; conditions: P. falciparum in erythrocytes, SYBR Green DNA, 72 h; series mostly up to 12.8 µM
In short: as §1

CP238 = assay: as above; conditions: P. falciparum in erythrocytes, SYBR Green DNA, 72 h; series mostly up to 12.8 µM
In short: as §1

CP256 = assay: as above; conditions: P. falciparum in erythrocytes, SYBR Green DNA, 72 h; series mostly up to 12.8 µM
In short: as §1

FAB9 = assay: as above; conditions: P. falciparum in erythrocytes, SYBR Green DNA, 72 h; series mostly up to 12.8 µM
In short: as §1

JCK = assay: as above; conditions: P. falciparum in erythrocytes, SYBR Green DNA, 72 h; series mostly up to 12.8 µM
In short: as §1

PC49 = assay: as above; conditions: P. falciparum in erythrocytes, SYBR Green DNA, 72 h; series mostly up to 12.8 µM
In short: as §1

SC27B = assay: as above; conditions: P. falciparum in erythrocytes, SYBR Green DNA, 72 h; series mostly up to 12.8 µM
In short: as §1

W2 = assay: as above; conditions: P. falciparum in erythrocytes, SYBR Green DNA, 72 h; series mostly up to 12.8 µM
In short: as §1

[13] = measured here: cell count channel max response
[14] = measured here: lipid channel max response
[15] = at 17.2 µM (top of the series) unless noted

Sequence of Glucocorticoid receptor (Homo sapiens) (P04150 whole entry, looked up, the tested form may be a part): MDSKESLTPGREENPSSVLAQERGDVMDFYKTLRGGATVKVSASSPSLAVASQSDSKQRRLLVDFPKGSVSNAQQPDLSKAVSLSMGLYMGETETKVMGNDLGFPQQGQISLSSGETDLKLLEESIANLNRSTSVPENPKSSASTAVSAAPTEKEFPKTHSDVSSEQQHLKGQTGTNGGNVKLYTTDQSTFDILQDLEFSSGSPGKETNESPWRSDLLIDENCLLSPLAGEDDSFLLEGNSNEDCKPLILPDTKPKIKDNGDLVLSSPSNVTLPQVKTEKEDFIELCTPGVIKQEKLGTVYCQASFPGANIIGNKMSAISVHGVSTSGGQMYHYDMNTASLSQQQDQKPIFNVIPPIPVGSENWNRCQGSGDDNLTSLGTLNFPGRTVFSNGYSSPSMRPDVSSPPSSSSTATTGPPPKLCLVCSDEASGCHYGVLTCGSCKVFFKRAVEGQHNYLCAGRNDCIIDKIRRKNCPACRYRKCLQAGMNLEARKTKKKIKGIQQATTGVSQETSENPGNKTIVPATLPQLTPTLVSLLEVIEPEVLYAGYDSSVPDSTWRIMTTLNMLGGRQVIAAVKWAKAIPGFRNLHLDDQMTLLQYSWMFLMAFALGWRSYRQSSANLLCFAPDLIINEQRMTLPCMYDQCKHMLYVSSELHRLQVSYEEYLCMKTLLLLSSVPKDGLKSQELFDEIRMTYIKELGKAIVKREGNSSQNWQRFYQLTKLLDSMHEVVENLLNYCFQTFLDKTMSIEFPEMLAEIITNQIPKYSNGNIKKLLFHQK
Sequence of Luciferin 4-monooxygenase (Photinus pyralis) (P08659 whole entry, looked up): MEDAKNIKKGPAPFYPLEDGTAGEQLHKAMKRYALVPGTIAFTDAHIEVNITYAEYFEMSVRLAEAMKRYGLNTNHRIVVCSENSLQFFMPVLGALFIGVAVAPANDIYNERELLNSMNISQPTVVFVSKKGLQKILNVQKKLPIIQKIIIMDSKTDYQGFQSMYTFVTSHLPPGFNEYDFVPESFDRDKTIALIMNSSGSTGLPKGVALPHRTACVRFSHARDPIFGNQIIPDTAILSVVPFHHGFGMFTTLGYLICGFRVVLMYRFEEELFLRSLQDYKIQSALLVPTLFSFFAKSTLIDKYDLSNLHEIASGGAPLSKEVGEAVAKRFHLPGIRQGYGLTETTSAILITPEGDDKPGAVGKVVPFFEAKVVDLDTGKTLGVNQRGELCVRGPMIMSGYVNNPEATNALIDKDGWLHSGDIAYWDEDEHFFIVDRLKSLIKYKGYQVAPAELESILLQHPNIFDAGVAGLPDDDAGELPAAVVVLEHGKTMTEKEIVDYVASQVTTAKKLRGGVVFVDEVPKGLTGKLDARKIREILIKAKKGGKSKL
Sequence of 3',5'-cyclic-AMP phosphodiesterase 4B (Homo sapiens) (Q07343 whole entry, looked up): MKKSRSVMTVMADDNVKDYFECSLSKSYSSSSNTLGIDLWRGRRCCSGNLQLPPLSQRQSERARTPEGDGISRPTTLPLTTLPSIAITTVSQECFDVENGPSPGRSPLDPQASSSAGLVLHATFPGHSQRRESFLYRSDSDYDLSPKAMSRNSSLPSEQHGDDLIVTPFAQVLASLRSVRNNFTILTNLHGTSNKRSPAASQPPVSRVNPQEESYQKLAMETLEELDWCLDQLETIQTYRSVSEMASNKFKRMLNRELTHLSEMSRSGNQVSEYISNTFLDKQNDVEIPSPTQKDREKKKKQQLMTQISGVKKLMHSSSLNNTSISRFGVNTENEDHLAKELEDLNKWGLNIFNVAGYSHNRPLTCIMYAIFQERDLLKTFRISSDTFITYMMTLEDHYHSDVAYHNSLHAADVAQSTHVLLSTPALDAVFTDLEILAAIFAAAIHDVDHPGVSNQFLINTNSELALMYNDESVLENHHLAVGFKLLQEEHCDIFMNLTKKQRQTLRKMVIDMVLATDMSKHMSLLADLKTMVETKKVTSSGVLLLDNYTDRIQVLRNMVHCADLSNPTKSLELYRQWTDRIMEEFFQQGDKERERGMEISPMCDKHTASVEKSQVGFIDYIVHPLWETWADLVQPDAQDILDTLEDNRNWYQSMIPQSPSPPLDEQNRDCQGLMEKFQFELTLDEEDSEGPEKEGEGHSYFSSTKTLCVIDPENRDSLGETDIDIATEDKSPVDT
Sequence of Cytochrome P450 1A2 (Homo sapiens) (P05177 whole entry, looked up): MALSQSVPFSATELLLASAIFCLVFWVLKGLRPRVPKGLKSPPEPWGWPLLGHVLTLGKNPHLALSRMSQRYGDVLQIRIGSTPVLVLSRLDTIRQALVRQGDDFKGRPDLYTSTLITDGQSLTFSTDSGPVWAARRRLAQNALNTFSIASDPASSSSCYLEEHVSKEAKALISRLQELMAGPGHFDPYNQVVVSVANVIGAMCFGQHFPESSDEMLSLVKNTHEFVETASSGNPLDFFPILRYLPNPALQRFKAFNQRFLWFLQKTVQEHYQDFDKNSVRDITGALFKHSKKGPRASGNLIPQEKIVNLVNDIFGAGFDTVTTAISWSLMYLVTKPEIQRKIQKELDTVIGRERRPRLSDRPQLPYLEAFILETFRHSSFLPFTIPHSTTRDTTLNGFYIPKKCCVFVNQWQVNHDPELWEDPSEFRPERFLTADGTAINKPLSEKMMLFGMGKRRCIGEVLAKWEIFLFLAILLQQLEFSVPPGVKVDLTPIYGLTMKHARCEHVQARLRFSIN
Sequence of Ubiquitin carboxyl-terminal hydrolase 1 (Homo sapiens) (O94782 whole entry, looked up): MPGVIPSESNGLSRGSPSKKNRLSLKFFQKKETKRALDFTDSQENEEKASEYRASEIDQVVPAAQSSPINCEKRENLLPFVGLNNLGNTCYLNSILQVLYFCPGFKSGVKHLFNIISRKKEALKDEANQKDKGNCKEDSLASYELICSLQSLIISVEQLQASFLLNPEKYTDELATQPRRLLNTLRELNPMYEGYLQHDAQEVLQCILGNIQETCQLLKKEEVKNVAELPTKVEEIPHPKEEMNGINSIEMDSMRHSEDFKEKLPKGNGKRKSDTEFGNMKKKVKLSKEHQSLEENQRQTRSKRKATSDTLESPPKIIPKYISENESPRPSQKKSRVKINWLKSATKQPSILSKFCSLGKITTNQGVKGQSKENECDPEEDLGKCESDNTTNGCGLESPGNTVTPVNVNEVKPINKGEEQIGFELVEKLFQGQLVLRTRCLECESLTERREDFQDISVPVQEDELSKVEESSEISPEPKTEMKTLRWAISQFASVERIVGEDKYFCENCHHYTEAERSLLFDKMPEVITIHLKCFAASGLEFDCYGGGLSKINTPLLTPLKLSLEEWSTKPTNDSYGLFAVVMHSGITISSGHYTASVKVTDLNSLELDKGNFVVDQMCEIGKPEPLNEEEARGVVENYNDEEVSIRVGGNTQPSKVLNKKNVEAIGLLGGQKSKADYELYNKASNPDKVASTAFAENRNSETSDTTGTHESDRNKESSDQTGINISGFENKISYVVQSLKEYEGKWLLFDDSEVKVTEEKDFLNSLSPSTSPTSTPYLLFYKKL

O=C(c1cc(C(F)(F)F)cc(C(F)(F)F)c1)N1CCC[C@@]2(CCN(c3ccccn3)C2)C1
active: Potency [2] 25.1 µM
inactive: outcome [1] | outcome [3] | Potency [4] | activity change, negative = inhibition ([5]; at 57.5 µM (top of the series)) -14.3%
-3.88%: max response [5, 13]
-16.6%: max response [5, 14]

CN=C(NC#N)NCCSC[C@H]1N=CN=C1C
inactive: outcome [1] | Potency [2] | activity change, negative = inhibition [6, 15] -3.43% | Potency [4] | outcome [7] | activity change, negative = inhibition ([5]; at 25.7 µM (top of the series)) -0.0882% | Potency [8]
-1.32%: max response [5, 14]
-1.59%: max response [5, 13]

CC[C@H]1NC(=O)c2cc(S(N)(=O)=O)c(Cl)cc2N1
inactive: outcome [1] | activity change, negative = inhibition [6, 15] -14.6% | outcome [3] | Potency [9] > 20.6 µM | Potency [10] > 20.6 µM | Potency [4] | activity change, negative = inhibition ([5]; at 25.7 µM (top of the series)) -1.77% | Potency [8] | Potency [11] | activity, negative = inhibition ([12]; parasite line A) -8.58% | activity, negative = inhibition ([12]; parasite line B) 18.4% | Potency (C2A) | Potency (CP238) | Potency (CP256) | Potency (FAB9) | Potency (JCK) | Potency (PC49) | Potency (SC27B) | Potency (W2)
0.892%: max response [5, 13]
-1.37%: max response [5, 14]

C[C@@]1(O)CCOC(=O)C1
-5.01%: max response [5, 14]
-3.45%: max response [5, 13]
inactive: outcome [1] | Potency [2] | outcome [3] | Potency [9] > 20.6 µM | Potency [10] > 20.6 µM | Potency [4] | outcome [7] | activity change, negative = inhibition ([5]; at 25.7 µM (top of the series)) -1.74% | Potency [8]

c1ccc2c3c([nH]c2c1)[C@@H]1[C@H]2CC[C@H]([C@H]4CCCN[C@H]42)N1CC3
-3.2%: max response [5, 14]
0.348%: max response [5, 13]
active: Potency [2] 15.8 µM
inactive: outcome [1] | outcome [3] | Potency [9] > 20.6 µM | Potency [10] > 20.6 µM | Potency [4] | outcome [7] | activity change, negative = inhibition ([5]; at 25.7 µM (top of the series)) -1.37%

CCOC(=O)O[C@]1(C(=O)COC(=O)CC)CC[C@@H]2[C@@H]3CCC4=CC(=O)C=C[C@@]4(C)[C@H]3[C@H](O)C[C@]21C
active: Potency [9] 0.00356 µM
inactive: outcome [1] | Potency [2] | outcome [3] | Potency [4] | outcome [7] | activity change, negative = inhibition ([5]; at 25.7 µM (top of the series)) -3.74% | Potency [8] | Potency [11] | activity, negative = inhibition ([12]; parasite line A) 4.34% | activity, negative = inhibition ([12]; parasite line B) 0.379% | Potency (C2A) | Potency (CP238) | Potency (CP256) | Potency (FAB9) | Potency (JCK) | Potency (PC49) | Potency (SC27B)
-11.8%: max response [5, 14]
-6.91%: max response [5, 13]

CC(C)(C)NC[C@@H](O)COc1ccccc1C1CCCC1
-12.5%: max response [5, 14]
active: Potency [9] 4.85 µM | Potency ([12]; parasite line B) 3.16 µM | Potency (CP238) 3.16 µM | Potency (CP256) 3.98 µM | Potency (JCK) 3.16 µM | Potency (PC49) 2.24 µM | Potency (SC27B) 3.55 µM | Potency (W2) 572 nM
-14.9%: max response [5, 13]
inactive: outcome [1] | activity change, negative = inhibition [6, 15] -6.56% | outcome [3] | Potency [10] > 20.6 µM | Potency [4] | activity change, negative = inhibition ([5]; at 25.7 µM (top of the series)) 1.2% | Potency [8] | Potency [11]

CS(=O)(=O)Nc1cccc(-c2nc(Nc3ccccc3)c3ccccc3n2)c1
2.43%: max response [5, 14]
inactive: outcome [1] | Potency [9] > 46 µM | Potency [10] > 46 µM | Potency [4] | activity change, negative = inhibition ([5]; at 57.5 µM (top of the series)) 7.97%
active: Potency [2] 0.794 µM
-5.28%: max response [5, 13]

OCCN1CCN(CCC=C2c3ccccc3Sc3ccc(Cl)cc32)CC1
-13.2%: max response [5, 13]
active: Potency [2] 15.8 µM | Potency (CP256) 3.55 µM | Potency (W2) 721 nM
inactive: outcome [1] | outcome [3] | Potency [9] > 20.6 µM | Potency [10] > 20.6 µM | Potency [4] | outcome [7] | activity change, negative = inhibition ([5]; at 25.7 µM (top of the series)) -7.08% | Potency [8] | Potency [11] | Potency (C2A) | Potency (CP238) | Potency (FAB9) | Potency (JCK) | Potency (SC27B)
-20.1%: max response [5, 14]

C[C@@H]1C[C@@H]2[C@H]3CCC4=CC(=O)C=C[C@]4(C)[C@]3(F)[C@@H](O)C[C@]2(C)[C@@]1(O)C(=O)CO
inactive: outcome [1] | Potency [2] | activity change, negative = inhibition [6, 15] -9.85% | outcome [7] | activity change, negative = inhibition ([5]; at 25.7 µM (top of the series)) -3.53% | Potency [8]
2.12%: max response [5, 13]
-8.18%: max response [5, 14]

CC(=O)O[C@@H]1C(=O)[C@@]2(C)[C@H](O)C[C@H]3OC[C@]3(OC(C)=O)[C@@H]2[C@H](OC(=O)c2ccccc2)[C@@]2(O)C[C@H](OC(=O)[C@@H](O)[C@@H](NC(=O)c3ccccc3)c3ccccc3)C(C)=C1C2(C)C (stereo in doubt)
-13.6%: max response [5, 14]
inactive: outcome [1] | activity change, negative = inhibition ([6]; at 17.2 µM (top of the series)) 6.42% | activity change, negative = inhibition ([6]; at 38 µM (top of the series)) 6.57% | Potency [9] > 46 µM and > 20.6 µM | Potency [10] > 46 µM and > 20.6 µM | Potency [4] | outcome [7] | activity change, negative = inhibition ([5]; at 25.7 µM (top of the series)) -8.68%
-5.62%: max response [5, 13]

C[C@@H]1[C@H]2CC[C@@H]3[C@@H]4CC=C5C[C@@H](N(C)C)CC[C@]5(C)[C@@H]4CC[C@@]32CN1C
inactive: outcome [1] | Potency [2] | outcome [3] | Potency [9] > 20.6 µM | Potency [10] > 20.6 µM | Potency [4] | outcome [7] | activity change, negative = inhibition ([5]; at 25.7 µM (top of the series)) -1.08%
-8.59%: max response [5, 14]
-4.62%: max response [5, 13]

C[C@H]1CC[C@]2(OC1)O[C@@H]1C[C@@H]3[C@@H]4CC[C@H]5C[C@@H](O)CC[C@]5(C)[C@@H]4CC(=O)[C@@]3(C)[C@H]1[C@@H]2C
-7.26%: max response [5, 14]
-5.08%: max response [5, 13]
inactive: outcome [1] | Potency [2] | activity change, negative = inhibition [6, 15] 0.559% | Potency [4] | outcome [7] | activity change, negative = inhibition ([5]; at 25.7 µM (top of the series)) -1.95% | Potency [8] | Potency [11] | activity, negative = inhibition ([12]; parasite line A) 11.1% | activity, negative = inhibition ([12]; parasite line B) 13.9% | Potency (C2A) | Potency (CP238) | Potency (CP256) | Potency (FAB9) | Potency (JCK) | Potency (PC49) | Potency (SC27B) | Potency (W2)

CC1(C)S[C@@H]2[C@H](NC(=O)C(N)c3ccccc3)C(=O)N2[C@H]1C(=O)O (some centres undefined)
inactive: outcome [1] | Potency [2] | activity change, negative = inhibition [6, 15] -1.78% | outcome [7] | activity change, negative = inhibition ([5]; at 25.7 µM (top of the series)) -0.37% | Potency [8]
8.14%: max response [5, 13]
6.97%: max response [5, 14]
